# Laboratory results from PubChem BioAssay.
# The source made the active and inactive calls.
# Experiments:
# [1] = test system: Wnt5a (protein binding on small-molecule microarray); experiment: small molecules binding Wnt5a protein – biophysical, small-molecule microarray, 635/667 nm fluorescence, primary screen (AID 1142); settings: 635 nm fluorescence, higher = more signal;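 also: fluorescence read at 667 nm with signal to noise per printed feature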
# [2] = ATP-based viability of Huh7 replicon cells – cell-based, CellTiter-Glo luminescence, basal, 48 h, cytotoxicity control for HCV replication inhibitor project, primary screen (AID 1143); settings: higher = more signal, called active from +8 up or from −8 down;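 also: Huh7 hepatoma cells carrying a hepatitis C replication reporter with no stimulus; test concentration not given here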
# [3] = basal CRE-LacZ reporter activity in PC12 – cell-based, unstimulated, primary screen (AID 1145); settings: no forskolin, luminescence, 4.5 h, higher = more signal, called active from +8 up or from −8 down
# [4] = forskolin-driven CRE-LacZ activity in PC12 – cell-based, CRE-LacZ reporter, forskolin-stimulated, primary screen (AID 1146); settings: luminescence, 4.5 h, higher = more signal, called active from +8 up or from −8 down;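 also: PC12 cells with 6xCRE LacZ reporter stimulated by forskolin 10 µM; beta-galactosidase reporter signal reflecting CREB driven transcription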
# [5] = target: Streptavidin (Streptomyces avidinii) (UniProt P22629); experiment: compounds binding control protein streptavidin – biophysical, small-molecule microarray, 635/667 nm fluorescence, artefact control for SMM compound annotation, primary screen (AID 1147); settings: higher = more signal;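 also: signal reflects streptavidin binding to arrayed compounds as a control protein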
# [6] = probe aInhba binding on compound microarray – biochemical, small-molecule microarray, 635/667 nm fluorescence, primary screen (AID 1148); settings: higher = more signal;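 also: score merges 667nm spot fluorescence with signal-to-noise for antibody binding to printed compounds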
# Torsin-1A (Homo sapiens) [7] = target: Torsin-1A (Homo sapiens) (UniProt O14656); experiment: TOR1A wild-type binding on microarray – cell lysate, small-molecule microarray, lysate, 635/667 nm, primary screen (AID 1149); settings: COS7 hTOR1A-WT lysate, 635 nm fluorescence, higher = more signal
# Torsin-1A (Homo sapiens) [8] = target: Torsin-1A (Homo sapiens) (UniProt O14656); experiment: torsin A mutant lysate binding on microarrays – cell lysate, small-molecule microarray, COS7 lysate, 635/667 nm fluorescence, primary screen (AID 1150); settings: COS7 hTOR1A mutant lysate, 635 nm fluorescence, higher = more signal;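 also: score pools 667 nm emission and signal to noise measuring lysate protein binding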
# [9] = test system: Sonic hedgehog protein (Shh); experiment: Sonic hedgehog microarray binding compounds – biochemical, small-molecule microarray, 635/667 nm fluorescence, primary screen (AID 1151); settings: 635 nm fluorescence, higher = more signal;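 also: Shh protein binding to compounds spotted on small-molecule microarray slides; score combines spot fluorescence intensity with signal-to-noise across triplicate slides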
# [10] = optical density shifts of acrAB sulA E. coli – strain DRC41, OD650, 48 h, E. coli filamentation inducer project, primary screen (AID 1152); settings: higher = more signal, called active from +8 up or from −8 down;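 also: E. coli MC1000 strain DRC41 lacking acrAB efflux pump and sulA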
# [11] = probe aLefty1 binding on compound microarray – biochemical, small-molecule microarray, 635/667 nm fluorescence, primary screen (AID 1153); settings: higher = more signal;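 also: score merges spot fluorescence with signal-to-noise ratio from the scanned slide images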
# [12] = plasmodial surface anion channel blockers, osmotic lysis – cell-based, P. falciparum Indochina, OD700, 1 h, primary screen (AID 1154); settings: P. falciparum Indochina infected RBC osmotic lysis, higher = more signal, called active from +8 up or from −8 down
# [13] = plasmodial surface anion channel blockers, osmotic lysis – cell-based, P. falciparum Indochina, OD700, 2 h, primary screen (AID 1155);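 also: lysis reports solute entry through the parasite surface anion channel PSAC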; settings: P. falciparum Indochina infected erythrocytes, higher = more signal, called active from +8 up or from −8 down
# [14] = changes in parasitized red cell lysis, either direction – P. falciparum Indochina, OD700, 3 h, PSAC antagonist project, primary screen (AID 1156); settings: P. falciparum-infected erythrocytes, osmotic lysis, higher = more signal, called active from +8 up or from −8 down
# [15] = plasmodial surface anion channel blockers, osmotic lysis – cell-based, P. falciparum Indochina, OD700, 18 h, primary screen (AID 1157); settings: P. falciparum Indochina infected erythrocytes, osmotic lysis OD700, 18 h; higher = more signal, called active from +8 up or from −8 down
# [16] = S6 kinase pathway phospho-S6 level changes – cell-based, A549, cytoblot, luminescence, serum-stimulated, primary screen (AID 1158); settings: 5 h, higher = more signal;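 also: serum-stimulated A549 lung adenocarcinoma cells; signal is phosphorylated S6 detected by cytoblot immunostaining with HRP secondary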
# [17] = target: NADPH oxidase 2 (Homo sapiens) (UniProt P04839); experiment: compounds shifting NOX2 Amplex Red fluorescence – cell-based, HEK293-NOX2, PMA-stimulated, NOX inhibitor project, primary screen (AID 1159); settings: 45 min, higher = more signal, called active from +8 up or from −8 down; also: test concentration not given here
# [18] = target: NADPH oxidase 4 (Homo sapiens) (UniProt Q9NPH5); experiment: compounds shifting NOX4 Amplex Red fluorescence – cell-based, HEK293-NOX4, tetracycline-induced, NOX inhibitor project, primary screen (AID 1160); settings: HEK293-NOX4, Amplex Red H2O2 fluorescence, 45 min; higher = more signal, called active from +8 up or from −8 down
# [19] = target: NADPH oxidase 5 (Homo sapiens) (UniProt Q96PH1); experiment: compounds shifting NOX5 Amplex Red fluorescence – cell-based, HEK293-NOX5, NOX inhibitor project, primary screen (AID 1161); settings: HEK293-NOX5, ionomycin, 45 min, higher = more signal
# Sequence of NADPH oxidase 5 (Homo sapiens) (Q96PH1 whole entry, looked up): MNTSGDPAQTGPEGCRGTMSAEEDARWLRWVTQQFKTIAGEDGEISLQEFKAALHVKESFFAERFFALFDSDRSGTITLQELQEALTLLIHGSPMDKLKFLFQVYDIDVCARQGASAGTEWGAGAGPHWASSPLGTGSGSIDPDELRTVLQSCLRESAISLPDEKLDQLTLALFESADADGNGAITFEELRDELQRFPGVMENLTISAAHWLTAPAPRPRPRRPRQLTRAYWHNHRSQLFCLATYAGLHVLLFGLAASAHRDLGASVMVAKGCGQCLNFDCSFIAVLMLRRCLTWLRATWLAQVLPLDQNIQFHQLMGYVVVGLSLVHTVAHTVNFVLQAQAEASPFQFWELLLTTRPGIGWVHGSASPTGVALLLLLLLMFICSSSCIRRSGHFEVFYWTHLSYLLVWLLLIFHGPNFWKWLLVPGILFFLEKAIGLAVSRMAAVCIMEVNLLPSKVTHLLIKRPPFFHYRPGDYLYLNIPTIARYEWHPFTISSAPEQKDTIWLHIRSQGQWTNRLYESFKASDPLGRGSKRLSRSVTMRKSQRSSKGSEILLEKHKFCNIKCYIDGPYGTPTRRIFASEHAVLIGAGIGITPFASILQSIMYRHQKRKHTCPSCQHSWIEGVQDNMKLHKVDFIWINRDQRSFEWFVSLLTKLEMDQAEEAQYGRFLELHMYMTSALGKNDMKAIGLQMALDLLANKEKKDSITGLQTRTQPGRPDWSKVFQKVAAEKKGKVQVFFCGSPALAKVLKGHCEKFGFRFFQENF
# Sequence of NADPH oxidase 2 (Homo sapiens) (P04839 whole entry, looked up): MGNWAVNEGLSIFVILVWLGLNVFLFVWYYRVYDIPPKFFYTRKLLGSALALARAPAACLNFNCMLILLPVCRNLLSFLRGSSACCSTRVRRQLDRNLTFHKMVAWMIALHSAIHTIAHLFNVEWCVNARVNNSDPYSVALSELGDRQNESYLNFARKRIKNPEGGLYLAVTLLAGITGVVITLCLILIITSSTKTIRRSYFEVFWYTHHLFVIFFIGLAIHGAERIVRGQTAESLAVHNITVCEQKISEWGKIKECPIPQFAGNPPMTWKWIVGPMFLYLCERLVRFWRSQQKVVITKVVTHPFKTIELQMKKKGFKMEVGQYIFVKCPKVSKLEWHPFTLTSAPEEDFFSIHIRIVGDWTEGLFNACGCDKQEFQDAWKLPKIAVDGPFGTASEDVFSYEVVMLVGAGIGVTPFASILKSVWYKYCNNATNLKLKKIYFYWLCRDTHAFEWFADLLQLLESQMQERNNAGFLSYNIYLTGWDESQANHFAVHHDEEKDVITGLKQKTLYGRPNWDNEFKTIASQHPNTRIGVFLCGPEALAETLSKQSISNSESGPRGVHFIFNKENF
# Sequence of NADPH oxidase 4 (Homo sapiens) (Q9NPH5 whole entry, looked up): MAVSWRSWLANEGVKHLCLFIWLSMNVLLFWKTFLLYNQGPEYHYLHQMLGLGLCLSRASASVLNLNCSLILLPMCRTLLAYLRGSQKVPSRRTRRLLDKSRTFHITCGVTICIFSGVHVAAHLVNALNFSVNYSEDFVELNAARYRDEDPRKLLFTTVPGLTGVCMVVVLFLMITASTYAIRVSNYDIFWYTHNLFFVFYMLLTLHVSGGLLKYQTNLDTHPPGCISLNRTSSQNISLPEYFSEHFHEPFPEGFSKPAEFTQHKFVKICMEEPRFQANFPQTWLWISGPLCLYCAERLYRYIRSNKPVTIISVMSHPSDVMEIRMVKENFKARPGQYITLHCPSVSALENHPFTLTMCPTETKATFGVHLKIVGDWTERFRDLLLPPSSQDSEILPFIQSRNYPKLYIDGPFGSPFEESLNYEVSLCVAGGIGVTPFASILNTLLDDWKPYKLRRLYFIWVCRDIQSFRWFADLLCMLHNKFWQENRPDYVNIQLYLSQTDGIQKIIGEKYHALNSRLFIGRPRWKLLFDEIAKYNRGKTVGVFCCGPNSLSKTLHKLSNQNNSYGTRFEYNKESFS
# Sequence of Torsin-1A (Homo sapiens) (O14656 whole entry, looked up): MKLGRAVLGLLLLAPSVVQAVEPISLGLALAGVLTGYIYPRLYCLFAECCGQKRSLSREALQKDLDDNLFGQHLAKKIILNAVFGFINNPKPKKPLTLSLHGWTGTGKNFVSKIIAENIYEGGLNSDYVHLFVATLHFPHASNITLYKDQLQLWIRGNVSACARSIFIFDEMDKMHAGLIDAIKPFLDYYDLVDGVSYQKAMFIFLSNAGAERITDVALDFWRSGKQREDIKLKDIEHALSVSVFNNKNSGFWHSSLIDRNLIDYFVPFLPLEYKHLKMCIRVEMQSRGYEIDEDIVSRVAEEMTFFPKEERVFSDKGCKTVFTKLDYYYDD
# Sequence of Streptavidin (Streptomyces avidinii) (P22629 whole entry, looked up): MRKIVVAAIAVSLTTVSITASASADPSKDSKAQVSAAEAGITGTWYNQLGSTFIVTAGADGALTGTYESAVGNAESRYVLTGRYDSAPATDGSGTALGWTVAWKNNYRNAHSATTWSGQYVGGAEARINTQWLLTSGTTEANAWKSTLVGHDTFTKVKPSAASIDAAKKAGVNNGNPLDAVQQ
SMILES,composite z-score [1],z-score [2],z-score [3],z-score [4],composite z-score [5],composite z-score [6],composite z-score (Torsin-1A (Homo sapiens) [7]),composite z-score (Torsin-1A (Homo sapiens) [8]),composite z-score [9],z-score [10],composite z-score [11],z-score [12],z-score [13],z-score [14],z-score [15],z-score [16],z-score [17],z-score [18],z-score [19]
C[C@@H]1NC(=O)CC=C[C@@H](C)[C@@H]2C=C[C@H](O)[C@@H](COC(=O)[C@H](C)NC(=O)CC=C[C@@H](C)[C@@H]3C=C[C@H](O)[C@@H](COC1=O)O3)O2,0.0414,-3.48 (inactive),-0.925 (inactive),-0.89 (inactive),-0.664,-0.0581,0.436,0.104,1.04,0.327 (inactive),-0.147,1.33 (inactive),-0.302 (inactive),0.232 (inactive),-1.39 (inactive),1.64,1.28 (inactive),-0.991 (inactive),-0.0558
CC(C)[Si]1(C(C)C)O[C@@H](c2ccccc2)c2cc(C3CC3)nc(-c3ccc(Oc4ccccc4)cc3)c21,-0.217,-0.313 (inactive),0.0176 (inactive),-0.59 (inactive),-0.646,-0.0082,-0.617,-0.0373,-0.239,2.17 (inactive),-0.0011,0.835 (inactive),-0.0994 (inactive),1.08 (inactive),-0.812 (inactive),-0.164,1.06 (inactive),0.86 (inactive),0.456
CO[C@H]1COC(=O)[C@@H](C)NC(=O)CC=C[C@@H](C)[C@H](OC)COC(=O)CC=C[C@@H]1C,0.0227,-2.38 (inactive),-0.747 (inactive),-1.2 (inactive),0.0569,-0.39,1.45,1.69,2.21,0.394 (inactive),0.0455,1.08 (inactive),-0.211 (inactive),0.237 (inactive),-1.58 (inactive),0.722,0.714 (inactive),0.981 (inactive),0.539
O=C1O[C@@H](c2ccccc2)[C@@H](c2ccccc2)N2[C@@H](c3ccc(O)cc3)[C@]3(C(=O)Nc4ccccc43)[C@@H](C(=O)N3CCN(c4ncccn4)CC3)[C@H]12,-0.0063,-5 (inactive),-0.815 (inactive),-0.245 (inactive),-0.6,-0.178,0.828,0.232,-0.0193,3.11 (inactive),-0.263,2.76 (inactive),-0.363 (inactive),0.541 (inactive),-1.54 (inactive),2.51,0.142 (inactive),-0.0244 (inactive),1.51
O=C1OCCC=C[C@H]2OC34C=CCN(Cc5ccccc5)C(=O)[C@H]3N(CCO)C(=O)[C@@H]4C12 (stereo partly specified),-0.17,-4.38 (inactive),-0.899 (inactive),-0.894 (inactive),-0.88,-0.285,-0.42,-0.261,-0.127,2.51 (inactive),-0.133,1.07 (inactive),-0.436 (inactive),-0.769 (inactive),-0.8 (inactive),1.82,0.681 (inactive),-0.573 (inactive),0.869
CCCCCCc1nc(C2CC2)c(C)c2c1[Si](C(C)C)(C(C)C)OC2,-0.0534,-5.02 (inactive),0.236 (inactive),-0.75 (inactive),-0.0332,-0.0494,0.277,0.305,0.0027,2.16 (inactive),-0.196,2.89 (inactive),0.176 (inactive),-0.162 (inactive),0.0166 (inactive),3.38,-0.579 (inactive),-0.404 (inactive),-1.38
Cc1ccc(S(=O)(=O)c2cc3oc2CC[C@@H](CO)NC(=O)N(C)Cc2cn(nn2)C[C@H](Cc2ccccc2)NC3=O)cc1,-0.0319,-0.0124 (inactive),-0.332 (inactive),-0.58 (inactive),-0.183,-0.0335,0.285,0.501,0.0007,3.05 (inactive),-0.234,28.3 (active),13.3 (active),0.208 (inactive),2.03 (inactive),0.533,0.644 (inactive),0.743 (inactive),0.648
COc1cccc([C@@H]2[C@@H](C)CC[C@H]3C(=O)N4[C@H](c5cccc(OC)c5)[C@@H](C)CC[C@H]4C(=O)N23)c1,0.0508,-1.88 (inactive),1.38 (inactive),-1.18 (inactive),0.258,0.054,0.504,0.824,0.944,-0.0799 (inactive),-0.234,-0.0074 (inactive),-0.69 (inactive),-1.21 (inactive),-0.987 (inactive),3.15,0.181 (inactive),0.349 (inactive),0.796
CO[C@@H]1COC(=O)[C@@H]2CCCN2C(=O)CC=C[C@@H](C)[C@H](OC)COC(=O)[C@@H]2CCCN2C(=O)CC=C[C@H]1C,-0.137,-0.381 (inactive),-0.292 (inactive),-0.559 (inactive),-0.613,-0.179,0.985,0.306,2.1,1.11 (inactive),-0.0984,-0.0896 (inactive),0.0184 (inactive),0.11 (inactive),-0.113 (inactive),0.956,-0.353 (inactive),0.476 (inactive),0.606
